Experiment [1] in a line: inhibitors of TNFa-induced NFkB p65 translocation, primary screen, imaging, HUVEC, MLSMR starter and 10KST1 sets (AID 438;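 active = inhibition above 20% together with a positive visual image hit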;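 also: compound added about 3h40 before a 20 min TNFalpha stimulation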;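 as to inhibition: signal is the nuclear over cytoplasmic p65 intensity ratio per well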). The settings on record: HUVEC TNFa-induced p65 nuclear translocation; cell count: measured here: nuclei count (cytotoxicity indicator), at 2.08 µM; inhibition: at 2 µM, stronger effect = higher value, 0% TNFa-plus-vehicle, 100% no-TNFa wells.
The nature of experiment [2]: endothelial E-selectin expression blockers – imaging, HUVEC, immunofluorescence, MLSMR starter and 10KST1 sets, primary screen (AID 487;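 active = visually confirmed hit in the image check and inhibition above 20%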;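 as to inhibition: signal is fraction of cell area covered by stained E-selectin grains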;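 as to nuclei count: 100% = median nuclei count of all wells on the same plate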). The settings on record: HUVEC TNFalpha-induced E-selectin immunofluorescence imaging, at 2 µM; inhibition: stronger effect = higher value; nuclei count: measured here: cell number, toxicity.
The nature of experiment [3]: Primary imaging screen for DUSP6 inhibitors that restore phospho-Erk in transfected HeLa cells, chemical complementation (AID 609;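 active = compounds giving at least 50% inhibition in the cell-based MKP-3 phosphatase rescue imaging test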;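 as to inhibition: phospho-Erk level distribution per well compared with pooled transfected vehicle control wells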). Conditions: HeLa MKP-3 transfected, phospho-Erk imaging KS statistic, at 10 µM, cells stimulated with TPA for 15 min.
Experiment [4] addresses Dual specificity protein phosphatase 6 (Homo sapiens) (UniProt Q16828). The experiment is described as above. Conditions: HeLa MKP-3 transfected, phospho-Erk imaging KS statistic; at 10 µM; stronger effect = higher value; cells stimulated with TPA for 15 min.
Experiment [5] deals with Voltage-gated potassium channel subunit beta-2 (Rattus norvegicus) (UniProt P62483). As to the kind of experiment: inhibitors of rat Kvbeta2 reductase activity – biochemical, NADPH fluorescence, primary screen (AID 622;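 active = fluorescence slope higher than the sample average by over 3 SD, cut at about -0.22 in these data, passing the limit was not always enough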;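 also: slope of raw intensity against log time taken from 70 to 1610 s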). The settings on record: recombinant KvBeta, 4-cyanobenzaldehyde reduction, at 10 µM, stronger effect = higher value.
Voltage-gated potassium channel subunit beta-2 (Rattus norvegicus), sequence (P62483 whole entry, looked up): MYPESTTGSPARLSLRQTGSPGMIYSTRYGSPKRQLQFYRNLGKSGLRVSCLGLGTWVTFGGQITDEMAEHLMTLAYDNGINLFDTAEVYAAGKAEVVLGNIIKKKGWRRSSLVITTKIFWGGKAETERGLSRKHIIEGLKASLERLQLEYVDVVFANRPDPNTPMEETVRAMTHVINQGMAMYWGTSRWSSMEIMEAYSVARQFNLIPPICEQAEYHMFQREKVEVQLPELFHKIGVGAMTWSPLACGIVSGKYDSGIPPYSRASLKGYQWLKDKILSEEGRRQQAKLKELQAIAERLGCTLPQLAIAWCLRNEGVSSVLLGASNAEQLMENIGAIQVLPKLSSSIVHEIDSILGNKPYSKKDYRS
For experiment [6] the target is unchanged. In words: enhancers of rat Kvbeta2 NADPH turnover – biochemical, NADPH fluorescence, primary screen (AID 623;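 active = NADPH fluorescence slope more negative than the mean of all samples by about 3 SD, 99.7% confidence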;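 also: fluorescence intensity change per second fitted from 20 to 320 s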). Conditions: Recombinant KvBeta, NADPH fluorescence decrease slope, 10 min; at 10 µM; stronger effect = lower value.
For experiment [7], the target named is Muscarinic acetylcholine receptor M4 (Homo sapiens) (UniProt P08173). As to the kind of experiment: M4-linked GIRK flux change, two-sided – cell-based, HEK293 M4/GIRK, thallium flux, BTC-AM, M4 allosteric agonist project, primary screen (AID 625;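 active = fluorescence slope after compound addition differing from the mean of all tested samples at 99.7% confidence, mostly higher but some lower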;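 also: thallium influx through GIRK channels coupled to M4 in HEK293 cells with BTC-AM dye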). The settings on record: at 10 µM, actives lie on both sides.
Muscarinic acetylcholine receptor M4 (Homo sapiens), sequence (P08173 whole entry, looked up): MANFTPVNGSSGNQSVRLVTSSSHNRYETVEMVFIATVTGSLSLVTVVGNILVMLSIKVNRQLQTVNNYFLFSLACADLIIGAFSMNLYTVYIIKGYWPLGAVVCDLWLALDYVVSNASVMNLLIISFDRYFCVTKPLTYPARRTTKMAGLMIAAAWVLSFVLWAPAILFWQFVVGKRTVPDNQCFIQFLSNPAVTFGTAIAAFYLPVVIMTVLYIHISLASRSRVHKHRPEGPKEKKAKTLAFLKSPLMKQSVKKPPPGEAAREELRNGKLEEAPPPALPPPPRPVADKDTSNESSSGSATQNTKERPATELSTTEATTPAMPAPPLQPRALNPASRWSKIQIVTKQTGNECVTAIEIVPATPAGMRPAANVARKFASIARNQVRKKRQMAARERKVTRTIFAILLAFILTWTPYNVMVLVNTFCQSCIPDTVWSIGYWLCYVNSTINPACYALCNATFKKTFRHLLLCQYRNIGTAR
The nature of experiment [8]: inhibitors of larval lipid processing in zebrafish, primary screen, whole organism, PED6 fluorescence, gall bladder and intestine (AID 686;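 active = a full or partial loss of lipid-probe fluorescence in the fish gall bladder, intestine or both, judged by eye; inactive = no fluorescence loss, or compound toxic to the fish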;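 also: larvae 5 to 7 days old with five fish per well; signal comes from phospholipase A2 cleavage of quenched PED6 carried via bile; overnight exposure to compound and PED6 before scoring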). Conditions: Zebrafish larvae PED6 lipid processing, fluorescence scoring; screened at 20 µM (by protocol).
A short description of experiment [9]: loss of swimming-algae plug formation – whole organism, Chlamydomonas reinhardtii, WT vs cilia-less mutant, absorbance, 96-well, primary screen (AID 463189).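 Also: 0% = wild type cc124 cells in DMSO and 100% = ciliumless bld1 mutant cells.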 Conditions: Chlamydomonas reinhardtii gravitaxis, OD600 absorbance, 2 days; at 10 µM; stronger effect = higher value.
[10] abbreviates: measured here: cell density z-score.
Setting [11] is: measured here: nuclear c-Myc green intensity z-score.
Setting [12] is: measured here: nuclear pErk red intensity z-score, stronger effect = higher value.

Experimental findings from PubChem BioAssay are described below.

Each structure is given as a SMILES string. Calls of active or inactive are those of the source.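 The calls were made as follows, unless noted: active = inhibition at or above 50% relative to wild type and mutant plate controls; inactive = inhibition below 50%.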

Dual specificity protein phosphatase 6 (Homo sapiens), sequence (Q16828 whole entry, looked up): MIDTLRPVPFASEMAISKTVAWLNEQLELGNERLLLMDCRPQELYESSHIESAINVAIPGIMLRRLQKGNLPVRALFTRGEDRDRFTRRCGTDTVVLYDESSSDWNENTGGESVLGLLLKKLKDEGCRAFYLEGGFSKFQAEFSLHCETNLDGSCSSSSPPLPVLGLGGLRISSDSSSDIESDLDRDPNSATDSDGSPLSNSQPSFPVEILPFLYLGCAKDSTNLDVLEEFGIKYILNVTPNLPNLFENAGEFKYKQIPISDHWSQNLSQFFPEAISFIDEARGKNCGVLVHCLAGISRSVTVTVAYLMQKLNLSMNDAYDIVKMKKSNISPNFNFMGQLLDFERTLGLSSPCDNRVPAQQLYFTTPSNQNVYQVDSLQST

`FC(F)(F)c1cccc(-n2cccc2/C=N/n2cnnc2)c1`: the cell count in experiment [1] stood at 415. Further, the inhibition (commonly the drop in the measured response relative to a control, in per cent) in experiment [1] was -3.1% (inactive); in experiment [2] it was 39.9% (inactive); in [4], -0.608% (inactive); in [9], 13.6% (inactive). In experiment [2], this compound had a nuclei count of 140%. Besides, the z-score in experiment [3] (setting [10]) was -1.39; in [3] (setting [11]), 0.953; in experiment [3] (setting [12]) it was 1.88. Besides, the fluorescence slope in [5] is -0.438 (inactive); in experiment [7] it was 0.00494 (inactive). Further, the NADPH fluorescence slope in experiment [6] is -0.00012 (inactive). The result in [8] was inactive.
As to `C(=N\n1cnnc1)/c1cccc(Oc2ccccc2)c1`, the cell count in experiment [1] was determined as 569. Moreover, the inhibition is -5.8% (inactive) in experiment [1], -140% (inactive) in experiment [2], -6.06% (inactive) in experiment [4] and 78.1% (active) in experiment [9]. This compound returned a nuclei count in experiment [2] of 111%. For the same compound, the z-score was -0.768 in experiment [3] (setting [10]), 1.37 in experiment [3] (setting [11]) and 1.58 in experiment [3] (setting [12]). The fluorescence slope in experiment [5] was -0.515 (inactive); in experiment [7], 0.00705 (inactive). Further, in experiment [6], the NADPH fluorescence slope was -5.4e-05 (inactive). In addition, in experiment [8], the compound was classed as inactive.
As to `Cc1ccc(C(=O)C2=C(O)C(=O)N(CCN3CCOCC3)C2c2ccccn2)o1` (centres undefined), the cell count in [1] came to 403. For the same compound, the inhibition in experiment [1] was 1.7% (inactive); in experiment [2] it was -75.7% (inactive); in [4] it was -0.608% (inactive); in experiment [9], -7.55% (inactive). In [2], this compound yielded a nuclei count of 147%. Further, the z-score in experiment [3] (setting [10]) was -0.208; in experiment [3] (setting [11]) it was -0.969; in experiment [3] (setting [12]), -0.257. In addition, the fluorescence slope in experiment [5] is -0.474 (inactive); in experiment [7], 0.00402 (inactive). Besides, the NADPH fluorescence slope in [6] was -0.0001 (inactive). Besides, the compound was classed as inactive in [8].
Regarding `CN1CCc2c(C#N)c(N3CCCCC3)nc(NCc3ccccc3)c2C1`, the cell count in [1] was determined as 577. The inhibition in experiment [1] was -13.5% (inactive); in experiment [2], -93.5% (inactive); in [4], -2.09% (inactive); in experiment [9], 7.09% (inactive). Besides, the nuclei count in experiment [2] was found to be 143%. The z-score in experiment [3] (setting [10]) is 0.729; in experiment [3] (setting [11]), -1.12; in [3] (setting [12]), 0.497. The figures for the fluorescence slope in experiment [5] and in [7] were -0.422 (inactive) and 0.00359 (inactive), respectively. Besides, the NADPH fluorescence slope in experiment [6] was -6.7e-05 (inactive). In experiment [8], the compound was called inactive.
Take `CCOC(=O)CCNc1n[nH]c(=O)[nH]c1=O`: the cell count in [1] is 611. Also, the inhibition is 29.6% (active) in experiment [1], -2.5% (inactive) in experiment [2], 15.5% (inactive) in experiment [4] and -1.35% (inactive) in experiment [9]. In [2], this compound had a nuclei count of 107%. Also, the z-score in experiment [3] (setting [10]) was 0.833; in [3] (setting [11]), 0.318; in [3] (setting [12]) it was -1.89. In addition, the fluorescence slope in [5] was -0.497 (inactive); in [7], 0.00518 (inactive). In [6], the NADPH fluorescence slope was -1.9e-05 (inactive). For the same compound, in [8], the compound was classed as inactive.
For `Fc1ccc2[nH]c3c(N4CCSCC4)ncnc3c2c1`, the cell count in experiment [1] is 664. Moreover, the inhibition in [1] was -4.3% (inactive); in experiment [2] it was 0.7% (inactive); in experiment [4], -3.95% (inactive); in experiment [9], 5.41% (inactive). The nuclei count in experiment [2] was 153%. Further, the z-score is -0.905 in [3] (setting [10]), 0.444 in [3] (setting [11]) and 1.27 in [3] (setting [12]). The fluorescence slope in [5] was -0.418 (inactive); in experiment [7], 0.00396 (inactive). Also, the NADPH fluorescence slope in experiment [6] was -2.2e-05 (inactive). The outcome in experiment [8] was “inactive; toxic”.
Take `CCCN(CCC)c1nc2ccccc2nc1C(C#N)C(=O)OC(C)COC` (centres undefined): the cell count in experiment [1] is 586. Besides, the inhibition in experiment [1] was -26.5% (inactive); in experiment [2] it was 1.8% (inactive); in [4] it was -12.6% (inactive); in experiment [9] it was 26.1% (inactive). Also, the nuclei count in experiment [2] stood at 174%. Besides, the z-score came out at 0.238 in [3] (setting [10]), 0.588 in experiment [3] (setting [11]) and 0.413 in [3] (setting [12]). The values for the fluorescence slope in [5] and in [7] were -0.408 (inactive) and 0.00444 (inactive), respectively. For the same compound, in experiment [6], the NADPH fluorescence slope is -7.9e-05 (inactive). Besides, in [8], the call was inactive.
On to `COCCCn1c(C)nc2c(c1=O)c1nc3ccccc3nc1n2CCc1ccccc1`, for which the cell count in experiment [1] was found to be 709. In addition, the inhibition in experiment [1] was 4.3% (inactive); in experiment [2] it was 18.7% (inactive); in experiment [4] it was -9.53% (inactive); in [9], 8.3% (inactive). Besides, the nuclei count in experiment [2] was determined as 162%. Further, the z-score in experiment [3] (setting [10]) was -0.739; in experiment [3] (setting [11]), -0.364; in [3] (setting [12]) it was -0.291. Further, the figures for the fluorescence slope in [5] and in [7] were -0.341 (inactive) and 0.00467 (inactive), respectively. For the same compound, the NADPH fluorescence slope in experiment [6] is -5.1e-05 (inactive). Also, the call in [8] was inactive.
On to `CSc1nc2[nH]c3c(c2c2nnnn12)CCCC3`, for which the cell count in experiment [1] worked out at 571. Moreover, the inhibition in [1] was -2.3% (inactive); in experiment [2], -139% (inactive); in experiment [4], 13.4% (inactive); in [9], 79.4% (active). For the same compound, the nuclei count in [2] came to 145%. Besides, the z-score in [3] (setting [10]) was 0.625; in [3] (setting [11]) it was 0.274; in experiment [3] (setting [12]), -0.282. The fluorescence slope in experiment [5] is -0.341 (inactive); in experiment [7] it was 0.00402 (inactive). The NADPH fluorescence slope in experiment [6] was 0.000139 (inactive). For the same compound, the result in experiment [8] was inactive.
`Cc1cc(=O)[nH]c(COc2ccccc2)n1`: the cell count in experiment [1] was 687. In addition, the inhibition was -9.9% (inactive) in experiment [1], -104% (inactive) in [2], 3.49% (inactive) in [4] and -9.35% (inactive) in [9]. In [2], this compound yielded a nuclei count of 162%. The z-score worked out at 0.188 in experiment [3] (setting [10]), 0.603 in experiment [3] (setting [11]) and 0.438 in experiment [3] (setting [12]). Moreover, the fluorescence slope in [5] is -0.432 (inactive); in experiment [7], 0.00544 (inactive). In experiment [6], the NADPH fluorescence slope is -2e-05 (inactive). Moreover, the result in experiment [8] was inactive.
Consider `COc1ccccc1C1CC(c2ccc(Cl)cc2)Nc2nc(N)nn21` (centres undefined), for which the cell count in [1] amounted to 404. The inhibition in experiment [1] was 0% (inactive); in experiment [2], -104% (inactive); in experiment [4] it was 11.9% (inactive); in experiment [9], -3.22% (inactive). Also, in [2], the nuclei count stood at 146%. In addition, the values for the z-score in [3] (setting [10]), in experiment [3] (setting [11]) and in [3] (setting [12]) were -0.136, -0.282 and -0.582, respectively. For the same compound, the fluorescence slope was -0.459 (inactive) in experiment [5] and 0.00483 (inactive) in [7]. In addition, in experiment [6], the NADPH fluorescence slope was -0.000104 (inactive). Moreover, the compound was called inactive in [8].
Consider `Cc1cccc(OCCN2CSC(=S)N(C)C2)c1`, for which the cell count in experiment [1] turned out to be 542. For the same compound, the inhibition in experiment [1] was -14.5% (inactive); in experiment [2], -138% (inactive); in experiment [4], 9.42% (inactive); in experiment [9] it was 45.3% (inactive). For the same compound, the nuclei count in experiment [2] worked out at 129%. The z-score is 0.0536 in experiment [3] (setting [10]), -1.14 in experiment [3] (setting [11]) and 0.0169 in [3] (setting [12]). Moreover, the results for the fluorescence slope in [5] and in experiment [7] were -0.494 (inactive) and 0.0046 (inactive), respectively. For the same compound, the NADPH fluorescence slope in experiment [6] was -7.6e-05 (inactive). Further, the outcome in experiment [8] is “inactive; toxic”.
Take `N#Cc1c2c(c(-c3ccco3)[nH]c1=O)CCCC2`: the cell count in experiment [1] came out at 576. Further, the inhibition was -5% (inactive) in [1], -60.2% (inactive) in experiment [2], -5.81% (inactive) in experiment [4] and 17% (inactive) in [9]. The nuclei count in [2] came to 152%. Besides, the z-score in experiment [3] (setting [10]) is -0.652; in experiment [3] (setting [11]), 0.857; in experiment [3] (setting [12]), 0.409. In addition, the fluorescence slope in experiment [5] was -0.435 (inactive); in experiment [7], 0.00432 (inactive). In addition, in experiment [6], the NADPH fluorescence slope is -0.000117 (inactive). Moreover, in experiment [8], the call was inactive.
